Here are results for 22 compounds from PubChem BioAssay (NCI).

The panel holds about 83,000 compounds, 20% with a hit somewhere; the sample as a whole holds those more often.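 Cells were grown in 96-well plates and exposed to the test compound at a single concentration for 48 hours; results are reported as percent growth, with values below 10 considered active.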 Unmarked numbers belong to inactive results. Calls of active or inactive are those of the source.

Assay in all cases: NCI-60 one-dose screen, 48 h (100 = growth as untreated, 0 = no growth, -100 = all killed)
Details in all cases: 10 µM unless noted

The subject of assay [1] is NCI-H23 lung.
The subject of assay [2] is NCI-H226 lung.
Assay [3] deals with NCI-H322M lung.
The test system of assay [4] is HOP-62 NSCLC.
The subject of assay [5] is NCI-H460 lung.
Assay [6] concerns HOP-92 NSCLC.
Assay [7] concerns NCI-H522 lung.
The test system of assay [8] is A549/ATCC NSCLC.
The test system of assay [9] is 786-0 renal.
Assay [10] has as its system COLO 205 colon.

For the compound `Cc1cccc(NC(=O)Nc2ccc(-n3cnc4cc(-c5ccc(O)cc5)ccc43)cc2)c1`, the growth in assay [1] was 27.7%; in assay [2], 62.6%; in [3], 69.8%; in assay [4], 39.3%; in [5], 9.07% (active); in [6], 81.1%. Further, the growth was 6.16% (active) in [7], 24.9% in assay [8], 36.2% in assay [9] and 69.1% in assay [10].
Consider `O=C(/C=C(/C=C/c1coc2ccccc12)OB(F)F)/C=C/c1coc2ccccc12`, for which the growth was 93.9% in assay [1]; 105% in [2]; 103% in [3]; 113% in assay [4]; 87.7% in assay [5]; 91% in assay [6]. Besides, the growth was 90.6% in assay [7], 91.6% in assay [8], 102% in assay [9] and 95.9% in [10].
Regarding `CCN(CC)c1ccc(C(=O)c2ccccc2)cc1`, the growth in [1] was 96.4%; in [2], 87.9%; in assay [3], 97.9%; in [4], 91.2%; in assay [5], 104%; in assay [6], 89.6%. Besides, the growth was 87.2% in [7], 89.4% in [8], 103% in [9] and 111% in assay [10].
As for `N#Cc1c(NC(=O)NCc2ccccc2)sc2c1CCCCC2`, the growth is 37.5% in assay [1]; 22.5% in assay [2]; 44.9% in [3]; 34.2% in [4]; 0.445% (active) in assay [5]; 44.8% in [6]. Also, the growth in assay [7] is 12.1%; in [8] it was 25.5%; in assay [9], 26.3%; in [10], 2.15% (active).
As to `C#Cc1cccc(NC(=O)Nc2cccc(NC(=O)CCl)c2)c1`, the growth was -82.8% [8.25 µM] (active) in assay [1]; -12.1% [8.25 µM] (active) in assay [2]; 88.9% [8.25 µM] in assay [3]; 36.1% [8.25 µM] in [4]; -32.2% [8.25 µM] (active) in assay [5]; -53.1% [8.25 µM] (active) in assay [6]. Further, the growth in assay [7] is -37.5% [8.25 µM] (active); in [8] it was 56.8% [8.25 µM]; in assay [9], -65.1% [8.25 µM] (active); in assay [10], -51.3% [8.25 µM] (active).
As for `COc1cc(NC(C)CCCNC(=O)CCC(=O)NCCCNCCCCCCCCNCCCNC(=O)CCC(=O)NCCCC(C)Nc2cc(OC)cc3cccnc23)c2ncccc2c1` (stereo not given), the growth was 54.4% in [1]; 44.5% in [2]; 32.9% in assay [3]; 85.2% in assay [4]; 87.4% in assay [5]; 54.2% in [6]. For the same compound, the growth was 47.3% in assay [7], 63% in assay [8], 92.6% in assay [9] and 14.7% in assay [10].
For `Cc1nnc2c(Cc3ccccc3)nc3ccccc3n12`, the growth in assay [1] is 91.3%; in assay [2], 84.9%; in assay [3], 100%; in assay [4], 108%; in assay [5], 100%; in assay [6] it was 82.4%. The growth was 107% in [7], 97.9% in [8], 98.6% in assay [9] and 113% in assay [10].
For `CCCOC(=O)N[C@H]1CCc2c(Cl)c(OC)c(OC)c(OC)c2-c2ccc(SC)c(=O)cc21`, the growth in [1] was 26.8%; in [2] it was 6.58% (active); in [3], 31.8%; in [4], 40.5%; in assay [5], 1.99% (active); in [6] it was -2.58% (active). Besides, the growth in assay [7] was 12.3%; in assay [8], 22.8%; in [9], 4.31% (active); in assay [10], 0.25% (active).
In the case of `CC(C)=CCC[C@](C)(O)[C@H]1CC[C@]2(C)[C@@H]1CC[C@@H]1[C@@]3(C)C/C(=C/c4ccccc4)C(=O)C(C)(C)[C@@H]3CC[C@]12C`, the growth in assay [1] is 84.7%; in [2] it was 93.7%; in assay [3], 93.7%; in [4], 92.2%; in assay [5] it was 91.1%; in assay [6], 78.8%. The growth in [7] was 77.9%; in assay [8] it was 85.1%; in [9], 92.2%; in assay [10], 99.9%.
On to `O=C(c1nnc(Nc2ccccc2Br)o1)c1c[nH]c2ccccc12`, for which the growth in assay [1] was 88.1%; in assay [2], 85.6%; in assay [3], 94.6%; in [4] it was 79.2%; in assay [5], 99.2%; in [6], 97.9%. The growth was 98.2% in [7], 88.2% in assay [8], 103% in assay [9] and 98.9% in assay [10].
In the case of `Cn1c2ccccc2c2c3c(c4c5ccccc5n(C)c4c21)C(=O)OC3`, the growth in [1] is 97.6%; in [2], 80.9%; in assay [3], 87.6%; in [4], 90.8%; in [5], 97.6%; in assay [6] it was 95.6%. For the same compound, the growth in assay [7] is 88.8%; in assay [8] it was 104%; in assay [9] it was 102%; in assay [10], 107%.
On to `CCCCOc1ccc(/C=N/Nc2cc(C)nc3ccc(Br)cc23)cc1`, for which the growth in assay [1] is 74.9%; in [2], 90.2%; in [3] it was 76.9%; in assay [4], 82.5%; in assay [5] it was -34.6% (active); in assay [6] it was 68%. Moreover, the growth in [7] was 76.9%; in assay [8], 34.5%; in assay [9] it was -83.7% (active); in assay [10], -58.5% (active).
As to `Cn1ccnc1C(=O)/C=C/c1ccc(CC(=O)Nc2ccc(F)cc2)cc1`, the growth in [1] was 27.8%; in [2] it was 82.5%; in assay [3], 42.8%; in assay [4], 18.4%; in assay [5], 3.59% (active); in assay [6], 71%. For the same compound, the growth in [7] was 16.9%; in assay [8] it was 38.2%; in [9] it was 30.4%; in [10], 41.6%.
Take `Cn1c(N2NC(=O)C(N=Nc3ccc(S(N)(=O)=O)cc3)C2=O)nc(-c2ccco2)c(C#N)c1=O` (stereo not given): the growth in assay [1] was 70%; in assay [2], 94.9%; in assay [3], 107%; in [4], 96.4%; in [5], 103%; in assay [6] it was 32.3%. The growth in assay [7] is -40.5% (active); in assay [8], 109%; in assay [9], 100%; in [10], 77.1%.
As to `C=C(CBr)[C@@H]1CC[C@]2(COC(C)=O)CC[C@]3(C)[C@H](CC[C@@H]4[C@@]5(C)CCCNC(C)(C)[C@@H]5CC[C@]43C)[C@@H]12`, the growth in assay [1] is 37.7%; in assay [2], 76.9%; in [3], 83.1%; in assay [4], 67.9%; in assay [5], 17%; in assay [6] it was 39.3%. Moreover, the growth in assay [7] was 31.1%; in assay [8], 34.4%; in assay [9], 45.7%; in assay [10], 48.1%.
As to `CCCCCCNC(=O)Nc1ccc2cc3ccc(NC(=O)NCCCCCC)cc3nc2c1`, the growth in assay [1] was -39% (active); in assay [2], 79.5%; in assay [3], 22.8%; in [4] it was 18.1%; in assay [5] it was -11.9% (active); in [6] it was 68.9%. Further, the growth in [7] is -67.1% (active); in assay [8], 23.7%; in assay [9], 27.5%; in assay [10] it was 17.5%.
Turning to `O=C1Nc2cc(Cl)ccc2/C1=C\c1c(-c2ccc(F)cc2)nc2ccccn12`, the growth is -20.4% (active) in assay [1]; 7.11% (active) in assay [2]; 39.5% in [3]; 3.44% (active) in assay [4]; 0.0437% (active) in [5]; 69.8% in assay [6]. Besides, the growth in [7] was -51.5% (active); in assay [8], 33.5%; in assay [9], 7.55% (active); in assay [10] it was -33.1% (active).
`COc1ccc(C(=O)Cn2c(C(=O)c3ccccc3)nc3ccccc32)cc1`: the growth in assay [1] is 28.2%; in assay [2] it was 38.5%; in assay [3] it was 78.7%; in [4], 40.6%; in assay [5], 8.51% (active); in assay [6], 54.7%. Further, the growth was -28.1% (active) in [7], 31.8% in assay [8], 43.6% in [9] and 51% in assay [10].
Regarding `COc1ccc(C/C(C)=C(/c2ccc(OCCCN(C)C)cc2)c2ccc(OC(C)=O)cc2)cc1`, the growth was 80.7% in assay [1]; 98% in assay [2]; 94.5% in [3]; 83.2% in assay [4]; 73.1% in assay [5]; 64.5% in assay [6]. The growth is 95.5% in [7], 74.3% in assay [8], 63.2% in assay [9] and 50.1% in assay [10].
With `CN[C@@H](C)C(=O)N[C@H]1CCS[C@H]2CC(C)(C)[C@@H](C(=O)N[C@H]3c4ccccc4C[C@H]3OCC#CC#CCO[C@@H]3Cc4ccccc4[C@@H]3NC(=O)[C@H]3N4C(=O)[C@@H](NC(=O)[C@H](C)NC)CCS[C@H]4CC3(C)C)N2C1=O`, the growth in assay [1] was 57.6%; in assay [2], 129%; in assay [3], 92.4%; in assay [4], 66.8%; in assay [5] it was 114%; in assay [6] it was 79.4%. The growth is 56.9% in [7], 95.3% in assay [8], 99.2% in assay [9] and 103% in assay [10].
Consider `COc1ccc(/C=C/c2nc(Nc3ccc(Cl)cc3)c3ccccc3n2)cc1`, for which the growth in assay [1] is 73.1%; in [2], 71.1%; in assay [3] it was 44.3%; in assay [4] it was 69%; in assay [5], 18.2%; in [6], 63.5%. Moreover, the growth in [7] was 69.3%; in assay [8] it was 35%; in assay [9], 36.9%; in assay [10] it was 63.1%.
For `CCCCCCCC(=O)OCC/C=C/C1OC1C1OC(=O)/C=C\C=C\C(=O)N(C(C)=O)C(=O)/C=C(/C)CCC2OC2C1OC(=O)NC(C)=O` (stereo not given), the growth in [1] is 84.6%; in [2], 81.1%; in [3], 111%; in [4], 79.8%; in assay [5], 82.4%; in [6] it was 53.3%. Also, the growth in [7] was 57.1%; in assay [8], 95.1%; in assay [9], 21.3%; in assay [10], 62.3%.
